# Screening results: PubChem BioAssay, National Center for Advancing Translational Sciences (NCATS)
# This excerpt belongs to a sample that is enriched for hits.
# TbPYK inhibitor – T. brucei pyruvate kinase inhibition; Potency, µM (highest dose often 76.8 µM), inactives show top-dose activity, negative = inhibition, most hits filed as inhibitors; Q57TT1; TbPYK enzyme, Kinase-Glo Plus ATP luminescence, 45 min; AID 624173; actives 0.12% (n = 410,000); further: potency means the concentration at half of the fitted maximal effect; on the % scale 0 is the no-effect control and ±100 the full control effect; nearly all actives have a fitted effect of over 50% in size
#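 ADP (130 uM final) triggers the TbPYK reaction after compound addition; incubation is 45 min at room temperature. Kinase-Glo Plus is then added and luminescence imaged. Normalized data are fitted to concentration-effect curves.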
# RE007 growth inh – less growth of the S. pombe RE007 Vpr strain. AID 651644. Potency, µM (highest dose often 92.2 µM), inactives show at the top dose activity change, negative = less growth, most hits filed as inhibitors. S. pombe RE007 Vpr strain, BacTiter-Glo ATP luminescence, 24 h. actives 0.21% (n = 360,000); active means well fitted falling curve with a large enough effect; inconclusive means small, poorly fitted or top-dose-only effect; inactive means no such curve, though single readings can be large or run the other way; further: potency means the concentration at half of the fitted maximal effect; on the % scale 0 is the no-effect control and ±100 the full control effect; nearly all actives have a fitted effect of over 50% in size
#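 Fission yeast strain RE007, carrying one chromosomally integrated HIV-1 vpr copy, was seeded at OD 0.01 in PMG+AL medium with 23 nL pinned compound. After 24 h at 30 °C and 99% humidity, viability was read by BacTiter-Glo luminescence.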
# LmPK inhibitor – LmPK (Leishmania mexicana) enzyme inhibition; Q27686; purified LmPK, Kinase-Glo ATP luminescence, 1 h; Potency, µM (top dose mostly 57.5 µM), for inactives: top-dose activity change, negative = inhibition, hits mostly inhibitors; actives 0.37% (n = 290,000); AID 1721; further: potency means the concentration at half of the fitted maximal effect; on the % scale 0 is the no-effect control and ±100 the full control effect
# Target sequence (Q27686 whole entry, looked up): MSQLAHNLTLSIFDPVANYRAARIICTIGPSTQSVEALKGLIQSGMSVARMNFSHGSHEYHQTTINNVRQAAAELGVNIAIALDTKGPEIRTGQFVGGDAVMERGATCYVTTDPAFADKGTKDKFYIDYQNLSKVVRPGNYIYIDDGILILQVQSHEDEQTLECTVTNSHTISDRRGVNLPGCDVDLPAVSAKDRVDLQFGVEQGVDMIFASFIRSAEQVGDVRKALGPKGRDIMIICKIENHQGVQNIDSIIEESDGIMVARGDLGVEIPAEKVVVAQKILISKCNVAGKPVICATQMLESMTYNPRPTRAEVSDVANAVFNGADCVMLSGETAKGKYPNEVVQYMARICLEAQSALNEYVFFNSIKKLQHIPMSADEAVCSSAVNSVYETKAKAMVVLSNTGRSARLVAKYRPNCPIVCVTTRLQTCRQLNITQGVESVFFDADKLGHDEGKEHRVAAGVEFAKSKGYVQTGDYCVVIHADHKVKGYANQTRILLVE
#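 Pyruvate kinase activity monitored as ATP production (luciferase luminescence). Conditions: 0.1 nM enzyme, 0.5 mM PEP, 0.1 mM ADP, 1 h, RT; normalized against uninhibited and no-enzyme wells.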
# CHX counter – counter-screen hit for Shiga toxin inhibitors, cycloheximide. cell reporter, cycloheximide protein synthesis inhibition counterscreen. max response, %. actives 12% (n = 300,000). AID 2314; in the data active means max response mostly above about 13%, no sharp cut-off; inactive means mostly below about 14%; further: read at 38.3 µM for the half of the compounds with a filed dose; 0% is about no effect
# Giardia FBPA inh – inhibitors of Giardia lamblia fructose-1,6-bisphosphate aldolase | actives 0.71% (n = 290,000) | purified Giardia FBPA | Potency, µM (series often up to 59.6 µM), inactives show at the highest dose activity, negative = inhibition, usual class: inhibitors; further: potency means the concentration at half of the fitted maximal effect; on the % scale 0 is the no-effect control and ±100 the full control effect; nearly all actives have a fitted effect of over 55% in size
#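 Giardia FBPA (40 nM reagent) was preincubated 10 min at RT with compound (up to 57.5 uM final), then substrate plus GAPDH/TPI/NAD/arsenate coupling system with diaphorase/resazurin was added; resorufin fluorescence (525/598 nm) was read after 20 min.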
# Shiga toxin inh – inhibitors of Shiga toxin in Vero cells | actives 9.2% (n = 290,000) | inhibition, % at 38.7 µM | AID 2315 | Vero cells, Shiga toxin protein synthesis inhibition reporter; in the data active means inhibition mostly above about 28%, no sharp cut-off; inactive means mostly below about 43%; further: 0% is about no effect
# * hit, by the source's call; i = inactive; ? = inconclusive; . = not tested or not shown; + = active, no number; [ ] = dose if it differs, or a comment. Unless noted, the call rests on the fitted dose curve; in most records, active means well fitted curve in the direction sought with a large enough effect; inconclusive means small, poorly fitted or top-dose-only effect, or another doubt; inactive means no such curve, though single readings can be large; an effect the other way counts as inactive or inconclusive.
SMILES,TbPYK inhibitor,RE007 growth inh,LmPK inhibitor,CHX counter,Giardia FBPA inh,Shiga toxin inh
COc1ccccc1N1CCN(/N=C/c2cccc(OC)c2OC)CC1,3.0%,-13.8%,2.3%,15.3*,1.8%,61.3*
Cc1ccc2c(c1)C(=O)OC(C(=O)Nc1ccc(C(=O)O)cc1)C2 (centres undefined),4.1%,.,.,.,.,.
Cc1ccc(-n2ncc3c(N4CCN(Cc5ccccc5)CC4)ncnc32)cc1,-7.6%,.,.,.,.,.
O=C1C(=O)N(CCN2CCOCC2)C(c2ccccc2F)/C1=C(\O)c1ccc(S(=O)(=O)N2CCOCC2)cc1 (centres undefined),8.1%,5.1%,-8.8%,-3.2,.,20.4
Cc1sc(NC(=O)C2CCCO2)c(C#N)c1C (centres undefined),-7.0%,2.1%,-10.3%,15.3*,-25.4%,23.2
CCCC(=O)N1CCN(c2ccc(NC(=O)c3ccc([N+](=O)[O-])o3)cc2)CC1,-12.2%,-20.8%,-5.5%,-18.2,-16.4%,-32.9
COc1cc(C2SCCS2)cc(Br)c1Oc1ncccc1[N+](=O)[O-],-4.3%,5.9%,7.2%,1.7,-27.0%,-7.7
COc1ccc(C(=O)CSC(=S)N2CCCCC2)cc1,-7.8%,-16.8%,.,.,.,.
Cc1c(C(=O)Nc2ccc(F)c(Cl)c2)sc2nc3n(c(=O)c12)CCC3,-8.6%,.,.,.,.,.
COc1ccc(C(=O)n2nc(C)cc2Nc2ccccc2)cc1,-5.6%,-5.9%,4.3%,43.3*,1.5%,72.3
Cc1nc(C#N)c(N/N=C/c2c(F)cccc2Cl)o1,-5.0%,-7.8%,-9.7%,28.1*,-8.2%,35.0
Cc1sc2c(c1C)C(=O)NC(c1ccccc1F)N2 (centres undefined),-23.3%,?,-3.2%,30.7*,-14.3%,99.8*
COc1ccc(OC)c(-n2c(-c3cnccn3)n[nH]c2=S)c1,.,0.1%[3.69 µM],?,-2.3,?,-4.3
O=C(N/N=C/c1ccco1)c1cccc(N2CCCC2=O)c1,-2.2%,-0.7%,-25.5%,29.1*,-4.9%,+
CCOc1ccccc1C1C(C(=O)Nc2ccccc2)=C(C)Nc2c(C(=O)Nc3ccc(F)cc3)cnn21 (centres undefined),-3.1%,.,.,.,.,.
O=[N+]([O-])c1nn(-c2ccc3c(c2)OCCO3)n(O)c1=NCCCO,2.1%,-22.9%,-2.6%,17.6*,-1.3%,48.4*
COCCN(CC(=O)Nc1cccc(C)c1C)C(=O)c1cc(-c2ccncc2)nc2ccccc12,0.9%,-1.8%,.,.,.,.
COc1cccc(NC(=O)c2nn(-c3ccc(C)cc3)c(=O)n(C)c2=O)c1,3.5%,.,.,.,.,.
Cc1ccc2sc(NC(=O)CN3C(=O)c4ccccc4C3=O)nc2c1C,1.0%,1.4%,8.2%,-2.8,6.6%,-14.7
Cc1cccc(-c2nc(=S)c3c(o2)CCCC3)c1,-3.0%,-16.7%,-11.4%,48.5*,?,129.5*
Cc1cccc(NC(=O)N2CCCc3ccccc32)c1C,0.5%,-7.5%,3.6%,36.0*,0.4%,46.4
COc1cc(NC(=O)C/C(C)=N/NC(=O)c2cccs2)c(OC)cc1Cl,13.4%,-8.3%,-0.7%,25.3*,-15.5%,67.5*
O=C(COC(=O)c1cncc(Br)c1)NCc1cccs1,0.0%,-12.6%,.,.,.,.
O=C(NCc1cccs1)C1CC(c2ccccc2O)=NO1 (centres undefined),3.1%,13.1%,-3.6%,26.5*,-2.0%,51.2*
CCCCCCOc1ccc(C(=N)N(CCCC)CCCC)c2ccccc12,-6.0%,.,.,.,.,.
SMILES,TbPYK inhibitor,RE007 growth inh,LmPK inhibitor,CHX counter,Giardia FBPA inh,Shiga toxin inh
O=C(O)c1cc(-c2ccc(-c3c(-c4ccc5c(c4)OCO5)noc3-c3ccsc3)cc2)nc2ccccc12,-1.7%,-0.5%,-0.8%,35.9*,-11.0%,60.6*
CCc1ccccc1NC(=O)CSc1nc2c(oc3ccccc32)c(=O)n1-c1ccccc1,-9.5%,.,.,.,.,.
O=S(=O)(NCCc1ccccc1)c1ccc(Br)cc1,-2.5%,21.7%,-12.1%,10.4,2.8%,10.9
O=C(Nc1sc2c(c1C(=O)O)CCCC2)c1ccc(F)cc1,9.6%,?,-2.0%,33.5*,?,48.6*
Cc1ccn2c(Nc3ccc4c(c3)OCCO4)c(-c3ccc(C)o3)nc2c1,-12.1%,.,.,.,.,.
CCS(=O)(=O)NCc1cn2c(C)csc2n1,-4.1%,17.3%,-5.0%,1.6,-0.1%,20.7
Nc1c(C(=O)N2CCCCCC2)oc2ccccc12,-2.2%,-19.9%,-5.8%,21.1*,3.4%,41.0
O=C(NNC(=O)c1ccccc1Cl)c1ccc2c(c1)OCCO2,-0.6%,-3.6%,.,.,.,.
O=C(CN1CCCN(Cc2cccc(F)c2)S1(=O)=O)Nc1ccc2c(c1)OCCO2,-4.4%,.,.,.,.,.
CC(C)Oc1ccc(C(=O)NCc2cccs2)cc1,4.0%,-11.0%,0.0%,50.1*,-2.2%,36.2*
Cc1cc(N2CCCCC2C)nc(-c2ccccc2O)n1 (centres undefined),3.3%,-16.4%,-2.1%,8.4,4.9%,15.5
CCN(CC)CCN1C(=O)C(O)=C(C(=O)c2cccs2)C1c1ccccn1 (centres undefined),-6.0%,-8.5%,0.6%,20.0*,?,20.5
Cc1cc(C)c(CC(=O)c2ccccc2)c(C)c1,-5.5%,14.0%,.,.,.,.
CN1CCN(c2ccc(-c3ccnn3C(=O)Nc3ccccc3)cc2)CC1,2.7%,-11.0%,-5.7%,40.9*,2.1%,83.2
CC1(C)CC(=O)C=C(c2cccc(Br)c2)C1,-6.3%,9.3%,.,.,.,.
N#CCSc1nccc(/C=C/c2ccccc2)n1,4.5%,-8.3%,2.1%,42.0*,-6.0%,39.6*
COc1cc(OC)cc(C(=O)N/N=C(\C)CC(=O)Nc2ccccn2)c1,-4.8%,7.5%,14.2%,1.6,?,17.1
O=C(CN1CCCCC1)N/N=C/c1ccccc1Br,-5.4%,-4.9%,4.4%,9.1*,-7.4%,20.8
COc1ccc(/C=C/C(=O)N2CCC(c3ccccc3)C2)cc1 (centres undefined),-7.6%,-11.6%,1.9%,12.3,-1.0%,12.0
Cc1cccc(-n2c(-c3csc(C)c3)n[nH]c2=S)c1,?,4.7%,4.47µM*,-2.0,4.1%,-16.6
O=C(O)c1ccc(N/N=C/c2ccc(-c3ccc(Br)cc3)o2)cc1,-5.3%,?,-3.3%,26.7*,-2.8%,39.3*
CCCCNC(=O)C1CCC(Cn2c(=O)c3sccc3n(CC(=O)Nc3ccccc3)c2=O)CC1 (centres undefined),0.8%,.,.,.,.,.
c1ccc(CSc2ccc(-c3cccnc3)nn2)nc1,-1.1%,3.0%,-4.3%,21.0*,-3.9%,50.4*
